Screening data as filed in PubChem BioAssay.
In the library only some 2.7% were active in any assay of this set; here they are far more common.
TRPM1 prom inh – inhibitors of MITF-driven TRPM1 promoter in melanoma cells. AID 488899. 330,000 compounds, 0.83% hits. SK-MEL-5 TRPM1 promoter luciferase, 24 h. inhibition, % at 12.5 µM;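 active = mean inhibition across replicates of 60% or more, whatever share of single replicates reaches that level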
CF NFkB inh – cystic fibrosis NF-kB activation inhibition; KKLEB NF-kB-GFP reporter, PAF-induced, GFP fluorescence overnight; inhibition, % at 5 µM; 360,000 compounds, 0.86% hits;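 active = at least 50% inhibition at 5 µM, scaled per plate between neutral and stimulator controls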;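 also: PAF is a Pseudomonas aeruginosa culture filtrate used as stimulus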
HIF-2a inh – inhibitors of HIF-2a | inhibition, % at 18.8 µM | 360,000 compounds, 0.72% hits | 786-0 RCC cells HIF-2a reporter, luciferase luminescence, overnight | AID 624352;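 active = inhibition of the luminescence signal of 40% or more relative to plate controls, in a single-dose primary screen at 18.75 µM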
Shn3 3UTR inh – reduces Shn3 3'UTR luciferase signal in osteoblasts | Clone20 osteoblast Shn3 3'UTR firefly luciferase, 24 h | inhibition, % at 12.5 µM | 360,000 compounds, 0.52% hits | AID 588674;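 active = mean inhibition of at least 75% with every replicate also reaching 75%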
KKLEB tox – CF airway cell cytotoxicity counter-screen | KKLEB CF airway cells viability, ATPlite luminescence, overnight; hits give low values; cells stimulated with P. aeruginosa culture filtrate | activity change (cytotoxicity), % at 5 µM | 360,000 compounds, 0.36% hits | AID 602141;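 active = corrected activity change at or below -50% at 5 µM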
Peg3 promoter – reduces Peg3 promoter-driven luciferase expression in HeLa | inhibition, % at 20 µM | HeLa PEG-Prom luciferase reporter, luminescence, overnight | AID 588405 | 360,000 compounds, 1.7% hits;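 active = inhibition of at least 50% at 20 µM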
Mdm2 MdmX conf – confirmation of inhibitors of human Mdm2/MdmX interaction, set 2; shares compounds with HIF-2a inh; SaOS-2 split-luciferase Mdm2/MdmX complementation, luminescence; inhibition, % at 8 µM; 740 compounds, 99% hits; AID 504601;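 active = mean inhibition of the luminescence signal across two replicates at or above 26 percent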
HIF-2a conf – confirmation of HIF-2a inhibitors; inhibition, % at 18.8 µM; shares compounds with HIF-2a inh; AID 651580; 1,800 compounds, 56% hits; 786-0 RCC cells, HIF-2a luciferase reporter luminescence, overnight;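 active = mean inhibition across four replicates of at least 40 percent at the single tested concentration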
HIF-1a cs – HIF-1a inhibition counter-screen for HIF-2a hits | AID 651589 | shares compounds with HIF-2a inh | 1,800 compounds, 72% hits | MiaPaCa-2 HIF-1a luciferase reporter, desferoxamine, overnight | inhibition, % at 18.8 µM;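 active = mean inhibition of the reporter signal across four replicates at the single tested dose of 50% or more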
Large screens that a line does not name were inactive (follow-up assays come after a bar, where shown).

CC1=CC2OC3CC4OC(=O)C=CC=CC(=O)OCCC(C)C(O)C(=O)OCC2(CC1O)C4(C)C31CO1 (centres undefined)	TRPM1 prom inh 86, CF NFkB inh 84, HIF-2a inh 75, Shn3 3UTR inh 89, Peg3 promoter 101 | HIF-2a conf 72 | HIF-1a cs 103
O=S(=O)(c1cccc(C(F)(F)F)c1)N1Cc2ccccc2-n2nncc2C1	none (no result: TRPM1 prom inh)
CC(C)[C@H]1C(=O)O[C@H](C(C)C)C(=O)N(C)[C@@H](C(C)C)C(=O)O[C@H](C(C)C)C(=O)N(C)[C@@H](C(C)C)C(=O)O[C@H](C(C)C)C(=O)N1C	TRPM1 prom inh 78, Shn3 3UTR inh 90 | Mdm2 MdmX conf 94
O=[N+]([O-])c1cccc(NP(=O)(Oc2ccccc2)Oc2ccccc2)c1	HIF-2a inh 42 | HIF-2a conf 43 | HIF-1a cs inactive
Cc1ccc(C(C)C)c(OCC(=O)N2CCN(Cc3nc4cc([N+](=O)[O-])ccc4n3C)CC2)c1	none
COC(=O)C(Cc1ccc(N(CCCl)CCCl)cc1)N=Cc1ccccc1O (centres undefined)	TRPM1 prom inh 62, CF NFkB inh 75, HIF-2a inh 72, Peg3 promoter 97 | Mdm2 MdmX conf 103 | HIF-2a conf inactive | HIF-1a cs 100
CCOC(=O)[C@]12Cc3cc(C)ccc3[C@H]1N(C(C)C)C(=O)c1ccccc12	HIF-2a inh 88 (no result: TRPM1 prom inh, CF NFkB inh, Shn3 3UTR inh, KKLEB tox, Peg3 promoter) | HIF-2a conf 93 | HIF-1a cs 108
COC(=O)C1=C(c2cccc3c2S(=O)(=O)c2ccccc2-3)C[C@@H]2CC[C@H]1N2C(=O)N1CCc2cc(OC)c(OC)cc2C1	none
CCOC(=O)c1cccc(NC(=O)c2c(O)[nH]c(=O)[nH]c2=O)c1	none
CCOC(=O)[C@]12Cc3cc(OC)ccc3[C@H]1N(C1CCCCC1)C(=O)c1cc(OC)ccc12	HIF-2a inh 88 (no result: TRPM1 prom inh, CF NFkB inh, Shn3 3UTR inh, KKLEB tox, Peg3 promoter) | HIF-2a conf 89 | HIF-1a cs 105
Oc1ccc(-[n+]2c(-c3ccccc3)cc(-c3ccccc3)cc2-c2ccccc2)cc1	TRPM1 prom inh 84, Peg3 promoter 86 | Mdm2 MdmX conf 102
CC12CCC(=O)C=C1CCC1C2CCC2(C)C(O)CCC12 (centres undefined)	none
CC1CCCC(NC(=O)COC(=O)c2cn(C)c3ccccc23)C1C (centres undefined)	none
Nc1ccccc1C(=O)OCC(=O)N1CCc2ccccc21	none
CC1CC2(C)C(CCC3C2CCC2(C)C(OP(=O)(N4CC4)N4CC4)CCC32)CC1=O (centres undefined)	none
COc1ccccc1CCNCc1cccc(C(F)(F)F)c1	none
O=S(=O)(c1ccccc1)C1CN1c1c(F)c(F)c(F)c(F)c1F (centres undefined)	none (no result: TRPM1 prom inh, CF NFkB inh, Shn3 3UTR inh, KKLEB tox, Peg3 promoter)
c1ccc(P(c2ccccn2)c2ccccn2)cc1	HIF-2a inh 58 | HIF-2a conf inactive | HIF-1a cs inactive
COc1cccc(NP(=O)(Oc2ccc(Cl)cc2)Oc2ccc(Cl)cc2)c1	none
COc1cc2c(cc1O)C[C@H]1c3c(cc(O)c(OC)c3-2)CCN1C	none
Cc1nc2cc(-c3cccc(F)c3)nn2c(C)c1CCC(=O)N1CCC2(CC1)OCCO2	HIF-2a inh 75 | HIF-2a conf 82 | HIF-1a cs 53
Nc1ccc2ccc3cccc[n+]3c2c1	none
COC(=O)C1=C(c2ccc(S(C)(=O)=O)cc2)C[C@@H]2CC[C@H]1N2C(=O)NC(C)C	none
CC(=O)Nc1ccc(OC(=O)N2CCCCC2)cc1	HIF-2a inh 85 | HIF-2a conf 95 | HIF-1a cs 53
C[C@H]1O[C@@H](OC2CC[C@]3(C=O)[C@H]4CC[C@]5(C)[C@@H](C6=CC(=O)OC6)CC[C@]5(O)[C@@H]4CC[C@]3(O)C2)CC2OC(C)(C)OC21 (some centres undefined)	TRPM1 prom inh 67, CF NFkB inh 93, HIF-2a inh 51, KKLEB tox -71, Peg3 promoter 107 | HIF-2a conf inactive | HIF-1a cs 103
CCOC(=O)[C@]12Cc3ccccc3[C@H]1N(C(C)C)C(=O)c1cc(OC)ccc12	none (no result: TRPM1 prom inh, CF NFkB inh, Shn3 3UTR inh, KKLEB tox, Peg3 promoter)
CC12CCC3C(CCC4(O)CC(O)CCC34C=NO)C1(O)CCC2C1=COC(=O)C1 (centres undefined)	TRPM1 prom inh 69, CF NFkB inh 85, HIF-2a inh 74, Peg3 promoter 97 | HIF-2a conf inactive | HIF-1a cs 102
CC[C@H]1CN2CCC1C[C@H]2[C@H](O)c1ccnc2ccc(OC)cc12 (some centres undefined)	none
N#CSCC(=O)N1c2ccccc2CCc2ccccc21	CF NFkB inh 59, HIF-2a inh 41 | HIF-2a conf inactive | HIF-1a cs 72
NC(N)=N/N=C/c1cn(-c2ccccc2)nc1-c1cccs1	Peg3 promoter 106 | Mdm2 MdmX conf 103
